In PubChem BioAssay AID1347087 (National Center for Advancing Translational Sciences (NCATS), 2019):
Where “and” joins values, the source holds several entries; their conditions need not be identical. Equal values may be shown once. Results filed as inconclusive are left out. Calls of active or inactive are those of the source. Calls follow the shape of the full dose curve.

assay: qHTS for Inhibitors of the Functional Ribonucleoprotein Complex (vRNP) of Lassa (LASV) Arenavirus: LASV Confirmatory Screen - GLuc reporter signal; details: LASV minigenome vRNP, Gaussia luciferase reporter; series mostly up to 53.9 µM

SMILES	Potency
Cc1ncc([N+](=O)[O-])n1CC(C)O (centres undefined)	inactive
Cn1cc(-c2ccncc2)c(-c2ccc(OCc3ccc4ccccc4n3)cc2)n1	24.3 µM (active)
CC1=C(C)C(=O)C(CCCCC#CCCCC#CCO)=C(C)C1=O	24.3 µM (active)
CC[C@@]1([C@@H]2O[C@@H]([C@H]3O[C@@](O)(CO)[C@H](C)C[C@H]3C)C[C@H]2C)CC[C@H]([C@]2(C)CC[C@]3(C[C@H](O)[C@@H](C)[C@@H]([C@@H](C)[C@@H](OC)[C@H](C)C(=O)O)O3)O2)O1	0.335 µM (active)
CC(=O)[C@H]1CC[C@H]2[C@@H]3CCC4=CC(=O)CC[C@]4(C)[C@H]3CC[C@]12C	21.7 µM (active)
CC(O)C(O)[C@H]1CNc2nc(N)[nH]c(=O)c2N1 (some centres undefined)	inactive
CCC(C)c1nccnc1OC (centres undefined)	inactive
Fc1ccc(CNc2ncnc3ccc(F)cc23)cc1	6.85 µM (active)
CCC1OC2(C)C(O)C(/C=C/C=C/C=C/c3oc(=O)cc(OC)c3C)OC1(C)C2OC(C)=O (centres undefined)	0.137 µM (active)
CCC[C@H](N[C@@H](C)C(=O)N1[C@@H]2CCCC[C@H]2C[C@H]1C(=O)O)C(=O)OCC	inactive
O=C(CCCN1CCN(c2ccc(F)cc2)CC1)NC1c2ccccc2CSc2ccccc21 (centres undefined)	inactive
O=C1c2ccccc2-n2c1nc1ccccc1c2=O	2.43 µM (active)
O=C1Cc2cc(CCN3CCN(c4nsc5ccccc45)CC3)c(Cl)cc2N1	2.17 µM (active) and 3.43 µM (active)
CCCCCN=C(N)N/N=C/c1c[nH]c2ccc(OC)cc12	8.63 µM (active)
